Compounds with a hit are over-represented: about 3.5% of the library has one in this group of screens.
mHTT-CaM PPI inh – mutant huntingtin-calmodulin interaction inhibitors – biochemical, AlphaScreen, primary screen. 190,000 tested, 3.6% active. P42858. inhibition, % at 15 µM. AID 1671202, 2021. AlphaScreen His-mHTT/GST-CaM binding, luminescence
Pf apPOL block – Pf-apPOL inhibitors, biochemical, fluorescence | inhibition, % at 10 µM | Recombinant Pf-apPOL, molecular beacon fluorescence, 1.5 h | Plasmodium falciparum apicoplast DNA polymerase (apPOL) | 210,000 tested, 0.25% active | AID 1794808, 2022
Numbers stand for hits; – = inactive; · = no result given; + = active, no number. Cut-off read from the data, not from the text of the source: active = inhibition above about 50%; inactive = the rest.

SMILES | mHTT-CaM PPI inh | Pf apPOL block
CC(Oc1cccc2cccnc12)C(=O)O (stereo not drawn) | – | –
COCCNC(=O)N1CCc2c(c(COCc3ccccc3F)nn2C)C1 | – | –
Cn1c(=O)c(N2CCN(C(=O)c3ccc(F)c(Cl)c3)CC2)nc2ccccc21 | – | –
COCOCCn1cc(CN2CCS(=O)(=O)N(Cc3ccc(-c4ccc(Cl)cc4)cc3)C(C(C)C)C2=O)nn1 (stereo not drawn) | – | –
Cc1ccc(-n2cc(C3CCN(C(=O)c4ccc(Br)o4)CC3)cn2)cc1 | – | –
COc1ccc(C(=O)N2CCc3nc4cc(-c5ccccc5Cl)[nH]n4c(=O)c3C2)cn1 | – | –
O=C1C(Nc2cccc(C(F)(F)F)c2)=C(N2CCCCC2)C(=O)c2ccccc21 | 99 | –
COc1ccc(CNc2ccc3[nH]ncc3c2)cc1C | 64.8 | –
Cc1ccc(S(=O)(=O)N=Cc2ccc(F)cc2)cc1 | – | –
Cc1ccccc1C1CCCN1C(=O)NC1CCCCC1 (stereo not drawn) | – | –
Cn1c(C(=O)NCc2ccccc2)cc2c1CCN(Cc1ccccc1)C2 | 63 | –
Cc1ccccc1C(NC(N)=O)c1ccccc1 (stereo not drawn) | – | –
COc1cccc(C2C3=C(Nc4ncnn42)c2ccccc2OC3c2ccc(OC)c(OC)c2)c1 (stereo not drawn) | – | –
O=C(NCc1cc(-c2ccc(Cl)cc2)on1)c1ccccn1 | – | –
Cc1ccnc(N2CCC(C(=O)NCCCc3ccccc3)CC2)n1 | – | –
COc1cccc(CNc2ccccc2)c1 | – | –
CC(=O)Nc1ccc(C(=O)NCc2cccc(F)c2)c(N2CCOCC2)c1 | – | –
O=c1nc(/C=C/c2ccc(-c3cccc(Cl)c3)o2)cc(C(F)(F)F)[nH]1 | 91 | –
O=c1c(Nc2ccc(Cl)cc2)nc2ccncc2n1Cc1ccccc1 | – | –
O=C(NCCn1ccc2ccccc21)c1ccccc1I | – | –
COc1cccc(CN2CCCC2c2cc(C(C)C)no2)c1OC (stereo not drawn) | – | –
COc1ccc(C)cc1NC(=O)CCc1[nH]c(C)c(C(=O)N(C)C)c1C | – | –
O=C(Cc1cccs1)NC1CCN(c2nnc3ccc(Cl)cn23)CC1 | – | –
N#Cc1ccsc1NC(=O)CN1C(=O)CCC1=O | – | –
COc1ccc(-c2nnc(NC(=O)c3ccc(S(=O)(=O)N4CCOCC4)cc3)o2)c(OC)c1 | 54 | –
SMILES | mHTT-CaM PPI inh | Pf apPOL block
O=C(CCN1CCCCCC1)Nc1ccc(Br)cc1 | – | –
Cc1ccc(C2=N/C(=C\c3ccccc3Br)C(=O)O2)cc1[N+](=O)[O-] | – | –
Cc1ccnc(Nc2nc(-c3ccccn3)cs2)c1 | 100 | –
O=CN1CCn2c3c(c(=O)c4cc(C5CCCCC5)ccc42)CCC31 (stereo not drawn) | 82 | –
Cc1nc(SC(C)c2ccccc2)[nH]c(=O)c1CC(=O)NCc1cccs1 (stereo not drawn) | – | –
Cc1nc(C(=O)N2CCN(Cc3ccccc3)CC2)c(C)n1C1CCN(C)CC1 | – | –
O=C(COc1ccccc1)NC(c1ccccc1)c1cc(Cl)c2cccnc2c1O (stereo not drawn) | 100.0 | –
Cc1cccc(N2CC(C(=O)NCc3ccccn3)CC2=O)c1 (stereo not drawn) | 61 | –
Cc1ccccc1CN1C(=O)CSc2ccc(C(=O)NCc3ccccn3)cc21 | – | –
Cc1cc(C)c(S(=O)(=O)N2CCCC(C)(C(=O)NCc3ccccc3)C2)c(C)c1 (stereo not drawn) | 59.5 | –
OC(c1ccc2c(c1)OCO2)c1cccs1 (stereo not drawn) | – | –
C#CCOc1ccc(/C=N\n2cnnc2N/N=C/c2ccc(OCC#C)c(OC)c2)cc1OC | + | ·
Cc1nc(-c2nnc(NC(=O)Cc3ccc4c(c3)OCO4)o2)cs1 | – | –
O=C1N=c2ccc(F)cc2=C1c1sc(Nc2ccc(F)cc2)nc1O | – | –
N#C/C(=C\c1ccc(O)c(O)c1)c1nc(-c2cccc([N+](=O)[O-])c2)cs1 | 66.4 | –
Cc1nn(S(=O)(=O)c2cccc([N+](=O)[O-])c2)c(C)c1Br | – | –
Cc1ccc(C2=N/C(=C\c3cccc(Cl)c3)C(=O)O2)cc1[N+](=O)[O-] | – | –
O=C(Nc1nnc(-c2ccc(Br)s2)o1)c1cccs1 | – | –
CCOc1ccc(/C=C2/SC(N3CCCCC3)=NC2=O)cc1 | – | –
COc1ccc2nc(SCC(=O)Nc3ccc(Cl)c(C(=O)O)c3)[nH]c2c1 | – | –
Cn1c(N2CCCC(C(=O)NCCC3=CCCCC3)C2)cc(=O)n(C)c1=O (stereo not drawn) | – | –
O=C(Nc1cccc(-c2ccc(N3CCOCC3)nn2)c1)c1cc(-c2ccco2)on1 | 55.3 | –
CCN(CC)c1ccc(C2Nc3ccc4ncccc4c3C3=C2C(=O)CC(C)(C)C3)cc1 (stereo not drawn) | 62.0 | –
O=S(=O)(c1ccc2[nH]c3c(c2c1)CCCCC3)N1CCC2(CC1)OCCO2 | 57.8 | –
COc1cc(C=C2Oc3cc(OCC=C(C)CCC=C(C)C)ccc3C2=O)cc(OC)c1OC | – | –
SMILES | mHTT-CaM PPI inh | Pf apPOL block
COc1ccc(S(=O)(=O)Nc2cccc(NS(=O)(=O)c3ccc(OC)cc3)c2)cc1 | – | –
Cc1ccc(C(=O)Nc2cc3cccc([N+](=O)[O-])c3oc2=O)cc1[N+](=O)[O-] | – | –
COc1ccc(NC(=O)N2CCn3cccc3C2Cc2ccccc2)c(OC)c1 (stereo not drawn) | 54 | –
COc1cccc(CNc2ccc(C)c(C)c2)c1 | 53 | –
Cc1ccc(C2=NC(C(C)C)NC(c3cc(Br)ccc3O)C2)cc1 (stereo not drawn) | – | –
Cc1cc2nc(CN3CCN(c4cccc(C(F)(F)F)c4)CC3)c(=O)[nH]c2cc1C | – | –
CC(C)C[C@@H](CSc1ccc(Br)cc1)N1CCN(CCc2ccccc2)CCC1=O | – | –
Cc1cc(C)nc(Nc2nc3ccccc3[nH]2)n1 | – | –
CC(=O)NC(c1ccccc1Cl)c1ccc2cccnc2c1O (stereo not drawn) | 100 | –
CN(c1ccc(Cl)cc1)c1cc2c(c3c1ccn3C)C1CCC2O1 (stereo not drawn) | 100 | –
CN1CCN(c2ccc(C(=O)c3ccc(Br)cc3)cc2[N+](=O)[O-])CC1 | 57 | –
CC(=O)c1ccc(NC(=O)C(C)Oc2cccc(Cl)c2)cc1 (stereo not drawn) | – | –
Cc1[nH]n2c(=O)cc(Cc3ccccc3)nc2c1-c1ccc(Cl)cc1 | 62 | –
CCC(=O)NC(c1ccccc1OC)c1ccc2cccnc2c1O (stereo not drawn) | 100 | –
O=C(Nc1ccncc1)C(=O)Nc1ccncc1 | – | –
O=C(CSc1nnc(COc2ccc3c(c2)CCCC3)o1)NCc1ccccc1 | – | 95.4
CC(=O)N1CCN(c2nc3c(s2)CC(C(=O)N2CCN(CC(C)C)CC2)CC3)CC1 (stereo not drawn) | – | –
Cc1ccc(C)c(C2=NN(C(=O)CN3CCOCC3)C(c3ccccc3F)C2)c1 (stereo not drawn) | 62 | –
COc1ccc(Cl)cc1C(=O)N1CCCCCC1 | – | –
Cc1cccc2c(C3CCN(C(=O)c4ccccc4OC(F)(F)F)CC3)c[nH]c12 | 100 | –
COc1cccc(-c2ccc3nc(N4CCC(C(=O)NC5CC5)CC4)sc3n2)c1 | – | –
COc1cc(Cl)ccc1C(=O)N1CC2CC(NC(=O)c3ccccc3)C1C2 (stereo not drawn) | – | –
Cc1c(C=O)c(C=O)c(C)n1-c1ccc(N(C)C)cc1 | – | –
